# Laboratory results published in the supplement of paper PMC8728848.
# Only a selection was taken, and the strongest signals are over-represented in it overall.
# Tests used:
# Experiment in all cases: glycan array binding signal (z-score within array); higher = stronger binding
# Conditions in all cases: glycan notation: IUPAC condensed, linker removed
# [1] = biological target: Fuc(a1-2)Gal(b1-3)GalNAc(b1-4)[Neu5Ac(a2-3)]Gal(b1-4)Glc
# Summary of the method: (§1)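 Negative Z-scores can be read as non-binding. The Z-score is calculated within each array and then averaged across arrays of one protein sequence at different concentrations or buffers and across linkers. Arrays, 3228 in all, were curated from the Consortium for Functional Glycomics database and kept only where the protein sequence was available.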
# [2] = biological target: Fuc(a1-2)Gal(b1-4)GlcNAc
# Summary of the method: as §1
# [3] = biological target: Fuc(a1-2)Gal(b1-4)GlcNAc(b1-2)Man(a1-3)[Fuc(a1-2)Gal(b1-4)GlcNAc(b1-2)Man(a1-6)]Man(b1-4)GlcNAc(b1-4)[Fuc(a1-6)]GlcNAc
# Summary of the method: as §1
# [4] = biological target: Fuc(a1-2)[Gal(a1-3)]Gal(b1-3)GlcNAc
# Summary of the method: as §1
# [5] = biological target: Fuc(a1-2)[Gal(a1-3)]Gal(b1-3)GlcNAc(b1-6)GalNAc
# Summary of the method: as §1
# [6] = biological target: Fuc(a1-2)[GalNAc(a1-3)]Gal(b1-4)GlcNAc(b1-2)Man
# Summary of the method: as §1
# [7] = biological target: Fuc(a1-2)[GalNAc(a1-3)]Gal(b1-4)GlcNAc(b1-2)Man(a1-3)[Fuc(a1-2)[GalNAc(a1-3)]Gal(b1-4)GlcNAc(b1-2)Man(a1-6)]Man(b1-4)GlcNAc(b1-4)[Fuc(a1-6)]GlcNAc
# Summary of the method: as §1
# [8] = biological target: Fuc(a1-3)[Gal(b1-4)]GlcNAc(b1-6)[Gal(b1-3)GlcNAc(b1-3)]Gal(b1-4)Glc
# Summary of the method: as §1
# [9] = biological target: Gal(a1-3)Gal(b1-4)GlcNAc(b1-6)GalNAc
# Summary of the method: as §1
# [10] = biological target: Gal(b1-3)Gal(b1-4)GlcNAc
# Summary of the method: as §1
# [11] = biological target: Gal(b1-3)GalNAc(b1-4)[Neu5Ac(a2-3)]Gal(b1-4)Glc
# Summary of the method: as §1
# [12] = biological target: Gal(b1-4)Glc
# Summary of the method: as §1
# [13] = biological target: Gal(b1-4)GlcNAc(a1-6)Gal(b1-4)GlcNAc
# Summary of the method: as §1
# [14] = biological target: Gal(b1-4)GlcNAc(b1-2)Man(a1-3)[Gal(b1-4)GlcNAc(b1-2)Man(a1-6)][Gal(b1-4)GlcNAc(b1-4)]Man(b1-4)GlcNAc(b1-4)[Fuc(a1-6)]GlcNAc
# Summary of the method: as §1
# [15] = biological target: Gal(b1-4)GlcNAc(b1-2)Man(a1-6)[GlcNAc(b1-2)Man(a1-3)]Man(b1-4)GlcNAc(b1-4)GlcNAc
# Summary of the method: as §1
# [16] = biological target: Gal(b1-4)GlcNAc(b1-3)Gal(b1-4)GlcNAc(b1-2)Man(a1-3)[Gal(b1-4)GlcNAc(b1-3)Gal(b1-4)GlcNAc(b1-2)Man(a1-6)]Man(b1-4)GlcNAc(b1-4)GlcNAc
# Summary of the method: as §1
# [17] = biological target: Gal(b1-4)GlcNAc(b1-3)Gal(b1-4)GlcNAc(b1-2)[Gal(b1-4)GlcNAc(b1-3)Gal(b1-4)GlcNAc(b1-6)]Man(a1-6)[Gal(b1-4)GlcNAc(b1-3)Gal(b1-4)GlcNAc(b1-2)Man(a1-3)]Man(b1-4)GlcNAc(b1-4)[Fuc(a1-6)]GlcNAc
# Summary of the method: as §1
# [18] = biological target: Gal(b1-4)GlcNAc(b1-3)Gal(b1-4)GlcNAc(b1-3)Gal(b1-4)GlcNAc(b1-3)Gal(b1-4)GlcNAc(b1-2)Man(a1-3)[Gal(b1-4)GlcNAc(b1-3)Gal(b1-4)GlcNAc(b1-3)Gal(b1-4)GlcNAc(b1-3)Gal(b1-4)GlcNAc(b1-2)Man(a1-6)]Man(b1-4)GlcNAc(b1-4)GlcNAc
# Summary of the method: as §1
# [19] = biological target: Gal(b1-4)GlcNAc(b1-3)Gal(b1-4)GlcNAc(b1-3)Gal(b1-4)GlcNAc(b1-3)Gal(b1-4)GlcNAc(b1-2)Man(a1-3)[Gal(b1-4)GlcNAc(b1-3)Gal(b1-4)GlcNAc(b1-3)Gal(b1-4)GlcNAc(b1-3)Gal(b1-4)GlcNAc(b1-2)Man(a1-6)]Man(b1-4)GlcNAc(b1-4)[Fuc(a1-6)]GlcNAc
# Summary of the method: as §1
# [20] = biological target: Gal(b1-4)GlcNAc(b1-3)Gal(b1-4)GlcNAc(b1-3)Gal(b1-4)GlcNAc(b1-3)Gal(b1-4)GlcNAc(b1-3)Gal(b1-4)GlcNAc(b1-2)Man(a1-3)[Gal(b1-4)GlcNAc(b1-3)Gal(b1-4)GlcNAc(b1-3)Gal(b1-4)GlcNAc(b1-3)Gal(b1-4)GlcNAc(b1-3)Gal(b1-4)GlcNAc(b1-2)Man(a1-6)]Man(b1-4)GlcNAc(b1-4)[Fuc(a1-6)]GlcNAc
# Summary of the method: as §1
# [21] = biological target: Gal3S(b1-4)Glc
# Summary of the method: as §1
# [22] = biological target: Glc(a1-4)Glc(a1-4)Glc(a1-4)Glc
# Summary of the method: as §1
# [23] = biological target: GlcNAc(b1-2)[GlcNAc(b1-6)]Man(a1-6)[GlcNAc(b1-2)Man(a1-3)]Man(b1-4)GlcNAc(b1-4)[Fuc(a1-6)]GlcNAc
# Summary of the method: as §1
# [24] = biological target: GlcNAc(b1-3)Gal(b1-4)GlcNAc(b1-2)[GlcNAc(b1-3)Gal(b1-4)GlcNAc(b1-6)]Man(a1-6)[GlcNAc(b1-3)Gal(b1-4)GlcNAc(b1-2)Man(a1-3)]Man(b1-4)GlcNAc(b1-4)GlcNAc
# Summary of the method: as §1
# [25] = biological target: GlcNAc(b1-3)Gal(b1-4)GlcNAc(b1-3)Gal(b1-4)GlcNAc(b1-2)Man(a1-3)[GlcNAc(b1-3)Gal(b1-4)GlcNAc(b1-3)Gal(b1-4)GlcNAc(b1-2)Man(a1-6)]Man(b1-4)GlcNAc(b1-4)GlcNAc
# Summary of the method: as §1
# [26] = biological target: GlcNAc(b1-3)Gal(b1-4)GlcNAc(b1-3)Gal(b1-4)GlcNAc(b1-2)[GlcNAc(b1-3)Gal(b1-4)GlcNAc(b1-3)Gal(b1-4)GlcNAc(b1-6)]Man(a1-6)[GlcNAc(b1-3)Gal(b1-4)GlcNAc(b1-3)Gal(b1-4)GlcNAc(b1-2)Man(a1-3)]Man(b1-4)GlcNAc(b1-4)[Fuc(a1-6)]GlcNAc
# Summary of the method: as §1
# [27] = biological target: GlcNAc(b1-3)Gal(b1-4)GlcNAc(b1-3)Gal(b1-4)GlcNAc(b1-3)Gal(b1-4)GlcNAc(b1-2)Man(a1-3)[GlcNAc(b1-3)Gal(b1-4)GlcNAc(b1-3)Gal(b1-4)GlcNAc(b1-3)Gal(b1-4)GlcNAc(b1-2)Man(a1-6)]Man(b1-4)GlcNAc(b1-4)[Fuc(a1-6)]GlcNAc
# Summary of the method: as §1
# [28] = biological target: GlcNAc(b1-3)Gal(b1-4)GlcNAc(b1-3)Gal(b1-4)GlcNAc(b1-3)Gal(b1-4)GlcNAc(b1-2)[GlcNAc(b1-3)Gal(b1-4)GlcNAc(b1-3)Gal(b1-4)GlcNAc(b1-3)Gal(b1-4)GlcNAc(b1-6)]Man(a1-6)[GlcNAc(b1-3)Gal(b1-4)GlcNAc(b1-3)Gal(b1-4)GlcNAc(b1-3)Gal(b1-4)GlcNAc(b1-2)Man(a1-3)]Man(b1-4)GlcNAc(b1-4)[Fuc(a1-6)]GlcNAc
# Summary of the method: as §1
# [29] = biological target: GlcNAc(b1-3)GalNAc
# Summary of the method: as §1
# [30] = biological target: GlcNAc(b1-3)[GlcNAc(b1-4)][GlcNAc(b1-6)]GlcNAc
# Summary of the method: as §1
# [31] = biological target: Man(a1-2)Man(a1-3)[Man(a1-2)Man(a1-6)]Man(a1-6)[Man(a1-2)Man(a1-2)Man(a1-3)]Man
# Summary of the method: as §1
# [32] = biological target: Neu5Ac(a2-3)Gal(b1-3)[Fuc(a1-4)]GlcNAc
# Summary of the method: as §1
# [33] = biological target: Neu5Ac(a2-3)Gal(b1-4)GlcNAc(b1-2)Man(a1-3)[Neu5Ac(a2-3)Gal(b1-4)GlcNAc(b1-2)Man(a1-6)]Man(b1-4)GlcNAc(b1-4)GlcNAc
# Summary of the method: as §1
# [34] = biological target: Neu5Ac(a2-3)Gal(b1-4)GlcNAc(b1-2)[Neu5Ac(a2-3)Gal(b1-4)GlcNAc(b1-6)]Man(a1-6)[Neu5Ac(a2-3)Gal(b1-4)GlcNAc(b1-2)Man(a1-3)][GlcNAc(b1-4)]Man(b1-4)GlcNAc(b1-4)GlcNAc
# Summary of the method: as §1
# [35] = biological target: Neu5Ac(a2-3)Gal(b1-4)[Fuc(a1-3)]GlcNAc(b1-3)Gal(b1-4)[Fuc(a1-3)]GlcNAc(b1-3)Gal(b1-4)[Fuc(a1-3)]GlcNAc
# Summary of the method: as §1
# [36] = biological target: Neu5Ac(a2-3)Gal(b1-4)[Fuc(a1-3)]GlcNAc(b1-6)[Gal(b1-3)]GalNAc
# Summary of the method: as §1
# [37] = biological target: Neu5Ac(a2-6)Gal(b1-4)GlcNAc(b1-2)[Neu5Ac(a2-6)Gal(b1-4)GlcNAc(b1-4)]Man(a1-3)[GlcNAc(b1-4)][Neu5Ac(a2-6)Gal(b1-4)GlcNAc(b1-4)Man(a1-6)]Man(b1-4)GlcNAc(b1-4)GlcNAc
# Summary of the method: as §1
# [38] = biological target: Neu5Ac(a2-6)Gal(b1-4)GlcNAc(b1-3)Gal(b1-4)GlcNAc(b1-3)Gal(b1-4)GlcNAc(b1-2)Man(a1-3)[Neu5Ac(a2-6)Gal(b1-4)GlcNAc(b1-3)Gal(b1-4)GlcNAc(b1-3)Gal(b1-4)GlcNAc(b1-2)Man(a1-6)]GalNAc
# Summary of the method: as §1
# [39] = biological target: Neu5Ac(a2-6)GalNAc(b1-4)GlcNAc6S
# Summary of the method: as §1
# [40] = biological target: Neu5Gc(a2-3)Gal(b1-4)[Fuc(a1-3)]GlcNAc
# Summary of the method: as §1
binder,measurement,setting,value
Pwp6 (Candida glabrata) (protein) MGSSHHHHHHSSGLVPRGSHMASANLPKLTNICQIPDNVKKTSGFKGEIRRIGLFPPGGDYTYLLKFPSTGSTASDTISLTTKPQLSTSGWFPSLFGHTYFIKADLLVYMVAYFVPTETGEYTFKLVNSDDAAVMYVGNPSAFPCGSIDTWPEPRKEDINVCDKISASTKLYMEKGLAYPVRLVWYNGGGDGQFNAQFIDPSGTTHTDWNGYVWQYDACTDCDYK,glycan array binding signal (z-score),[1],-0.318
same,glycan array binding signal (z-score),[2],-0.848
same,glycan array binding signal (z-score),[3],0.09
same,glycan array binding signal (z-score),[4],-0.701
same,glycan array binding signal (z-score),[5],-0.097
same,glycan array binding signal (z-score),[6],-0.201
same,glycan array binding signal (z-score),[7],0.167
same,glycan array binding signal (z-score),[8],-0.265
same,glycan array binding signal (z-score),[9],0.221
same,glycan array binding signal (z-score),[10],-0.617
same,glycan array binding signal (z-score),[11],-0.134
same,glycan array binding signal (z-score),[12],-0.681
same,glycan array binding signal (z-score),[13],-0.631
same,glycan array binding signal (z-score),[14],-0.334
same,glycan array binding signal (z-score),[15],0.606
same,glycan array binding signal (z-score),[16],2.96
same,glycan array binding signal (z-score),[17],0.465
same,glycan array binding signal (z-score),[18],5.06
same,glycan array binding signal (z-score),[19],3.31
same,glycan array binding signal (z-score),[20],1.2
same,glycan array binding signal (z-score),[21],-0.252
same,glycan array binding signal (z-score),[22],-0.556
same,glycan array binding signal (z-score),[23],0.023
same,glycan array binding signal (z-score),[24],2.94
same,glycan array binding signal (z-score),[25],3.63
same,glycan array binding signal (z-score),[26],3.3
same,glycan array binding signal (z-score),[27],3.79
same,glycan array binding signal (z-score),[28],3.71
same,glycan array binding signal (z-score),[29],-0.863
same,glycan array binding signal (z-score),[30],-0.466
same,glycan array binding signal (z-score),[31],-0.603
same,glycan array binding signal (z-score),[32],-0.364
same,glycan array binding signal (z-score),[33],4.2
same,glycan array binding signal (z-score),[34],1.89
same,glycan array binding signal (z-score),[35],-0.179
same,glycan array binding signal (z-score),[36],-0.222
same,glycan array binding signal (z-score),[37],-0.266
same,glycan array binding signal (z-score),[38],8.45
same,glycan array binding signal (z-score),[39],0.14
same,glycan array binding signal (z-score),[40],-0.654
